Laboratory results reported in publication PMC4336329 (PLoS ONE, 2015).
The campaign covered roughly 310,000 compounds. About 14,000 (4.5%) showed an effect of 50% or more. Effects have a minus sign here. The list comes from a sample in which strong results are over-represented; it also holds similar structures and randomly drawn compounds.

The molecules below were run against human ether-à-go-go-related gene (hERG) potassium channel (human, UniProt Q12809) (assay: primary screen, population patch clamp on CHO cells stably expressing hERG; higher = less effect of the substance).
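Note: peak tail current of the secondary pulse compared with the same well before compound.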

human ether-à-go-go-related gene (hERG) potassium channel, sequence (Q12809 whole entry, looked up): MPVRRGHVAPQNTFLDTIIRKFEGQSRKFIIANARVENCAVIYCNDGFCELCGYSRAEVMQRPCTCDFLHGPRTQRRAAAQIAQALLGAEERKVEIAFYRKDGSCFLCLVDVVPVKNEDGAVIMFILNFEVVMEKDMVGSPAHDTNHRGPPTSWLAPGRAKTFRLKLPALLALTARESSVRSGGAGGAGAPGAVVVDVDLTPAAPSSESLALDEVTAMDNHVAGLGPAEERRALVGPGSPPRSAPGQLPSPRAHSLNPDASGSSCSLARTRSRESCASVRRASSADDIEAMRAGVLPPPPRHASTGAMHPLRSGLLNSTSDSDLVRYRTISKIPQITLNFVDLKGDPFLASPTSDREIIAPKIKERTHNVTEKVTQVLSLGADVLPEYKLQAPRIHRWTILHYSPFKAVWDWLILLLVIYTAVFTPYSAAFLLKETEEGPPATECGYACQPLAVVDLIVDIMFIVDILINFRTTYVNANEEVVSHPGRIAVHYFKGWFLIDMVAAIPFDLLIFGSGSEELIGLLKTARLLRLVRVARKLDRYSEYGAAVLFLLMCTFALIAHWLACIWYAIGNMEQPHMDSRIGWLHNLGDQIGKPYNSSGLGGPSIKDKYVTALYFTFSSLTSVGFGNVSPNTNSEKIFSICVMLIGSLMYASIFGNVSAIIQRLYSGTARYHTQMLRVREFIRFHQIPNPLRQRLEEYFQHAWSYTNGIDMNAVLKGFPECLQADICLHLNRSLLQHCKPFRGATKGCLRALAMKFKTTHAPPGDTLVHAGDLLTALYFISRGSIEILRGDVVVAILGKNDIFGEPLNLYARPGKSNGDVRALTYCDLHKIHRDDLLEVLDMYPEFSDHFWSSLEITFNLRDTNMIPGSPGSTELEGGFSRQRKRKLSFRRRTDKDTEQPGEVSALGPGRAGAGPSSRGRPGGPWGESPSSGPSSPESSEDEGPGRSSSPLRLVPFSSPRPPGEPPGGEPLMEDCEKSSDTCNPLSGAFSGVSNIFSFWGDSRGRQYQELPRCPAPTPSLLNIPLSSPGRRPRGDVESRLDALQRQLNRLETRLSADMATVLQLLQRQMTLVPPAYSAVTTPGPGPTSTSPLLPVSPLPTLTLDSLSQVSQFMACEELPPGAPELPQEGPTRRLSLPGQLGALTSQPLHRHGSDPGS

SMILES	hERG current change (%, negative = inhibition) at 10uM [%]
CCOc1cc(S(=O)(=O)NCCCN2CCOCC2)ccc1F	3.16
CCOC(=O)c1ccc(/[N+]([O-])=C/c2ccccc2)cc1	0.217
O=c1[nH]nc(Cc2ccc([N+](=O)[O-])cc2)c2ccccc12	-70.2
CC(=O)NC(Cc1ccc(F)c(F)c1)C(=O)NC1CCN(C(=O)c2ccc(C)cc2)CC1 (stereo not drawn)	-12.9
CCOC(=O)C1=NNC(C(=O)c2ccc(OC)cc2)C1c1ccccc1 (stereo not drawn)	-9.43
CN(C)CCCOc1ccc2c(c1)Sc1ccccc1CC2=O.Cl	-74.3
Nc1ccccc1Nc1ccccc1	-13.6
Cc1ccc(NC(=O)CSCC(=O)Nc2ccccc2N2CCCC2)cc1	-13.6
CC(C)(C)C(=O)CN1C(=O)NC2(CCCc3ccccc32)C1=O (stereo not drawn)	14
C=CCn1c(SCC(=O)Nc2c(C)n(C)n(-c3ccccc3)c2=O)nc2sc(C)c(C)c2c1=O	-31.4
COc1ccc(-n2c(-c3ccco3)nc3c(cnn3-c3ccc(C)cc3)c2=O)cc1	1.88
N#CCSc1nnc(COc2ccc3ccccc3c2)o1	-5.89
Br.CC(C)(C)C(=O)CN1C2=NCCCN2c2ccccc21	-75.8
CSc1ccc(CN2CCN(C3CCCC3)C(CCO)C2)cc1 (stereo not drawn)	-53.8
COc1ccc(CC(=O)Nc2ccc(C#N)c(Cl)c2)cc1S(=O)(=O)N1CCOCC1	-68.1
COc1cc(OC)c(C2=NOC(C(=O)Nc3ccc4c(c3)OCO4)C2)cc1Cl (stereo not drawn)	10.7
CCN(CC)CCn1c2c(c(SCC(=O)Nc3ccccc3Cl)nc1=O)CCC2	-59.8
CC(=O)c1ccc(NC(=O)CSc2nnc(-c3ccncc3)n2C2CC2)cc1	-5.46
COCC1CCCN(Cc2nc(Cc3ccccc3)no2)C1 (stereo not drawn)	11.6
CC1Sc2n(c3ccccc3[n+]2C)N=C1c1ccccc1.[Br-] (stereo not drawn)	-49.6
CN1CC(C(=O)c2ccc(F)cc2)C(c2c(F)cccc2Cl)C1 (stereo not drawn)	-65.7
Nc1nc(Nc2ccccc2F)nc(N2CCCC2)c1[N+](=O)[O-]	4.5
Cl.c1cncc(CNCCc2c[nH]c3ccccc23)c1	4.01
Cc1oc(-c2ccc(C(F)(F)F)cc2)nc1CN(Cc1ccccn1)C[C@@H]1CCC(=O)N1	-38.2
COC(=O)c1cccc(NC(=O)c2ccc(OC)c(Cl)c2)c1	-65.3
Cc1oc(-c2ccccc2)nc1C(=O)O	17

SMILES	hERG current change (%, negative = inhibition) at 10uM [%]
COc1cccc(CNC(=O)CN(C)S(=O)(=O)c2ccc3c(c2)n(C)c(=O)c(=O)n3C)c1	10.3
Cl.O=C(O)CCCCCNc1nc(-c2ccccc2)nc2ccccc12	3.35
Cc1ccc(OCC(O)CN2CCOCC2)cc1 (stereo not drawn)	8.2
COc1cc2c(cc1C1NC(=S)NC(C)=C1C(N)=O)CCCC2 (stereo not drawn)	9.6
N#Cc1cccc(C(=O)N(CCc2ccccc2)Cc2cccs2)c1	-53.3
CCCCn1nc(C(=O)Nc2c(C)n(C)n(-c3ccccc3)c2=O)c2ccccc2c1=O	-17.9
Cc1ccc(C(=O)N/C(=C\c2ccc(F)cc2)C(=O)NCCN2CCOCC2)cc1	-75.6
Cn1c(=O)c2ncn(CC(=O)N=Nc3c(O)[nH]c4ccccc34)c2n(C)c1=O	20.7
CC(=O)NC1=C(NC2CCS(=O)(=O)C2)C(=O)c2ccccc2C1=O (stereo not drawn)	18.4
Cc1ccc(C)c(SCC(=O)NNC(=O)c2ccccc2)c1	9.78
Cc1cc(NS(=O)(=O)c2cccc([N+](=O)[O-])c2)no1	28.8
CCn1cc(C(=O)NCC2CCCO2)c(=O)c2cc(S(=O)(=O)N3CCC(C)CC3)ccc21 (stereo not drawn)	-28.1
CCN(CC(=O)Nc1c(F)cccc1F)C(=O)c1cccc(-n2cccc2)c1	-27.1
COc1ccc(-n2c(SCC(=O)NNC(=O)c3ccc(C)cc3)nnc2-c2ccncc2)cc1	-58.6
O=C(C(=C1N(Cc2ccc(Cl)nc2)CCN1Cc1ccc(Cl)nc1)[N+](=O)[O-])C(Cl)Cl	-26.6
Cc1ccsc1C(=O)C1CCCN(Cc2cccn2-c2ccccn2)C1 (stereo not drawn)	-75.8
CCOC(=O)NC(=O)CSc1nc2ccc(C)cc2[nH]1	8.02
NCCNc1cc(N2CCCC2)ccc1[N+](=O)[O-]	4.66
COC(=O)c1c(C)nc(C)c(C(=O)OC)c1-c1ccc(OC)cc1	-7.69
O=C(Nc1ccc(S(=O)(=O)NC2=NCCCCC2)cc1)c1ccco1	2.7
CCOC(=O)N1CCN(C(=O)c2ccc(NS(C)(=O)=O)cc2)CC1	-5.65
CCCCNC(=O)Nc1nnc(SCC(=O)OCC)s1	-91.2
CC(C)C(=O)Nc1cccc(NC(=O)c2cccc(F)c2)c1	5.16
CCOC(=O)c1oc2ccccc2c1NC(=O)COc1cccc(OC)c1	10.4
COc1ccc(CCN(C)C(=S)NC(=O)c2ccc(F)cc2Cl)cc1OC	-20.4
